Assay outcomes from PubChem BioAssay.
Compounds with a hit are over-represented: about 7.9% of the library has one in this group of screens.
MCF10A rerep: induces DNA re-replication in MCF 10a normal breast cells; AID 624296; hit rate 2.9% among 350,000; MCF 10A DNA re-replication, Hoechst nuclear intensity, 48 h; Potency, µM (top dose mostly 46.1 µM), for the others: at the top dose activity, positive = re-replication, actives largely listed as activators; note: % of control where 0% means no effect; nearly all actives have a fitted effect of over 50% in size
KB-3-1 cytotox: KB-3-1 parental cell cytotoxicity; KB-3-1 viability, CellTiter-Glo ATP luminescence, 72 h; Potency, µM (doses to about 46.1 µM), most hits filed as cytotoxic; hit rate 1.4% among 400,000; AID 1347075; note: % is set by controls: 0 for no effect and ±100 for the full control effect; nearly all actives have a fitted effect of over 60% in size
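Cytotoxicity in the drug-sensitive parental line KB-3-1 was scored as loss of CellTiter-Glo luminescence following 72 h incubation with compound. Values come from curve fitting of normalized concentration-response data.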
HT1080NT lethal: kills 2HG-producing HT-1080-NT fibrosarcoma cells. HT-1080-NT fibrosarcoma viability, CellTiter-Glo ATP luminescence, 48 h. Potency, µM (highest dose often 46.1 µM), for inactives: top-dose activity, negative = less viability, hits mostly cytotoxic. hit rate 1.6% among 360,000. AID 686970;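 note: NT is the 2HG producing partner of a matched IDH1 knockdown line; 0% = DMSO-treated cells and -100% = media-only wells without cells; nearly all actives have a fitted effect of over 55% in size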
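A 48-hour cytotoxicity screen used HT-1080-NT cells plated 2 hours before compound delivery. ATP-based CellTiter-Glo luminescence measured viability, normalized to DMSO and no-cell controls.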
KB-V1 MDR tox: KB-V1 MDR subline cytotoxicity; hit rate 3.4% among 400,000; Potency, µM (top dose mostly 46.1 µM), most hits filed as cytotoxic; KB-V1 MDR cells viability, CellTiter-Glo, 72 h; note: % is set by controls: 0 for no effect and ±100 for the full control effect; nearly all actives have a fitted effect of over 60% in size
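qHTS viability screen in drug-selected KB-V1 MDR cells: 72 h compound treatment at 37 degrees C, ATP luminescence end point.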
SW480 rerep: inducers of DNA re-replication in SW480 colon cancer cells. AID 624297. hit rate 1.8% among 340,000. Potency, µM (top dose mostly 46.1 µM), for the others: at the top dose re-replication activation, most hits filed as activators. SW480 DNA re-replication, Hoechst DNA content imaging, 48 h; note: % of control where 0% means no effect; nearly all actives have a fitted effect of over 55% in size
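Treated cells incubate 48 hr (37 C, 5% CO2), are stained 40 min with Hoechst, and nuclear fluorescence is enumerated; a rise in nuclei with high DNA signal marks re-replication.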
HT1080 IDH1KD tx: kills HT-1080 cells with IDH1 knockdown; HT-1080 IDH1 knockdown viability, ATP luminescence, 48 h; Potency, µM (highest dose often 46.1 µM), for inactives: at the top dose activity, negative = toxicity, usual class: cytotoxic; hit rate 2% among 360,000; AID 686971;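 note: 0% = DMSO wells and -100% = cell-free medium wells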
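% activity derives from luminescence (CellTiter-Glo), normalised to DMSO and no-cell wells. HT-1080-IDH1KD cells, 750/well, had 48 h compound exposure at 37 °C.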
The depositor's hits bear a star; i = inactive; ? = inconclusive; . = not tested or not shown. Calls come from the whole dose curve; as a rule, active = well fitted curve in the direction sought with a large enough effect; inconclusive = small, poorly fitted or top-dose-only effect, or another doubt; inactive = no such curve, though single readings can be large; an effect the other way counts as inactive or inconclusive. Potency is the fitted concentration of half-maximal effect.

SMILES	MCF10A rerep	KB-3-1 cytotox	HT1080NT lethal	KB-V1 MDR tox	SW480 rerep	HT1080 IDH1KD tx
Cc1ccc(C(=O)Nc2ccc3c(c2)OCCO3)o1	0%	i	?	21µM*	0%	?
COC(=O)C(C)NC(=O)C1CCCN1C(=O)CNC(=O)OCc1ccccc1 (stereo not given)	-1%	i	10%	i	-11%	10%
COc1ccc(NS(=O)(=O)c2ccc3c(c2)CCN3C(=O)CCC(=O)O)cc1Cl	.	i	.	i	.	.
COc1ccc2[nH]cc(CCNC(=O)c3ccc4ccccc4n3)c2c1	15µM*	i	-22%	i	-64%	?
Cc1ccc(S(=O)(=O)N2CCN(C(=O)c3cc(S(=O)(=O)N(C)C)ccc3N3CCCC3)CC2)cc1	12%	i	2%	i	?	5%
CC(C)n1c(=S)[nH]c2scc(-c3cccs3)c2c1=O	6.5µM*	i	-24%	i	-2%	-13%
N#Cc1c(N)n(C2OC(CO)C(O)C2O)c2ncnc(N)c12 (stereo not given)	0.23µM*	0.23µM*	1.3µM*	0.21µM*	?	0.52µM*
COc1ccc(CC(=O)OCC(=O)NC2CCCCCC2)cc1OC	0%	i	14%	i	-124%	14%
Clc1ccc(CN2CCC(c3nc4ccc(Cl)cc4[nH]3)CC2)cc1	?	?	-10%	21µM*	?	-26%
Cc1ccc(C(=O)NC(=S)Nc2nc(-c3cccc([N+](=O)[O-])c3)cs2)c(Cl)c1	?	i	9%	?	2%	20%
CCc1ccc(N2C(=O)CSC23C(=O)N(Cc2cccc(OC)c2)c2ccccc23)cc1 (stereo not given)	.	?	.	10µM*	.	.
C/C(CC(=O)Nc1ccc(Cl)c(C(F)(F)F)c1)=N\NC(=O)c1cccc(O)c1	0%	?	4%	i	-2%	3%
O=C(Cc1cccs1)Nc1nc2c(s1)CCCC2	?	?	?	12µM*	5%	1.1µM*
O=S(=O)(c1cccs1)N1CCN(Cc2nc3ccccc3s2)CC1	5%	i	-9%	23µM*	6%	-9%
CS(=O)(=O)N(CC(=O)Nc1ccc(S(=O)(=O)N2CCOCC2)cc1)c1cccc(F)c1	?	i	-1%	i	23µM*	-1%
CCOC(=O)C1CCCN(c2nc3c(S(=O)(=O)c4ccc(CC)cc4)nnn3c3ccsc23)C1 (stereo not given)	.	i	.	i	.	.
O=S(NCc1ccco1)C12CC3CC(CC(C3)C1)C2 (stereo not given)	21µM*	i	6%	i	-2%	-8%
COc1ccc(CNC(=O)C2Cc3c(-c4cccc(C(C)=O)c4)ccnc3O2)cc1OC (stereo not given)	.	?	-28%	i	.	?
COc1ccc2sc(-c3ccc(N(C)C)cc3)c(C#CC(C)(C)O)c2c1	12%	i	?	i	2.1µM*	?
COc1ccc(CNC(=O)c2ccc3ccccc3n2)cc1OC	8%	?	?	7.3µM*	-10%	-10%
O=C(NCc1ccccc1)c1cc(C2COCCN2S(=O)(=O)c2cccs2)on1 (stereo not given)	.	i	18%	i	.	8%
O=C1C2C3c4ccccc4C(c4ccccc43)[C@@H]2C(=O)N1c1nc(-c2ccccc2)cs1 (stereo not given in full)	-3%	i	20%	21µM*	-12%	29%
Cc1cccc2c(C(=O)N3CCN(c4ccccc4)CC3)cc(-c3ccncc3)nc12	7.3µM*	4.1µM*	1.3µM*	3.7µM*	6.5µM*	1.3µM*
Cc1[nH]n2c(=O)cc(-c3ccc(Cl)cc3)nc2c1-c1ccccc1	.	?	.	i	.	.
